In PubChem BioAssay AID2284147 (EPA ToxCast):
The source made the active and inactive calls. The calls were made as follows: active = hit-call score of the fitted dose curve at least 0.9, where 1 is the maximum; inactive = score below 0.9.

Molecular target: human Angiotensin Receptor AT2 Antagonism, AGTR2 (gene 186) (UniProt P50052)
Test: ERF_TW_GPCR_hAGTR2: Eurofins (ERF) G Protein-Coupled Receptor (GPCR) Radioligand Binding LeadHunter Assay for human Angiotensin Receptor AT2 Antagonism
Description: ERF_TW_GPCR_hAGTR2 is a biochemical, single-readout assay that uses extracted gene-proteins in a cell-free assay. Measurements were taken 3 hour after chemical dosing in a 96-well plate. See AT2 Human Angiotensin GPCR Binding (Agonist Radioligand) Assay, Panlabs.ERF_TW_GPCR_hAGTR2 is an assay component calculated from the ERF_TW_GPCR_hAGTR2 assay. It is designed to measure radioligand binding using a type of binding reporter as detected by scintillation counting with radiometry technology.Data from the assay component ERF_TW_GPCR_hAGTR2 was analyzed at the assay endpoint, ERF_TW_GPCR_hAGTR2, in the positive analysis fitting direction relative to DMSO as the negative control and baseline of activity. Using a type of binding reporter, gain-of-signal activity can be used to understand changes in radioligand binding as they relate to gene AGTR2. To generalize the intended target to other relatable targets, this assay endpoint is annotated to the gpcr intended target family, where the subfamily is angiotensin.
Human recombinant angiotensin AT2 receptors expressed in CHO-K1 cells are used in modified Tris-HCl buffer pH 7.4. A 2.4 ug aliquot is incubated with 0.05 nM [125I] CGP-42112A for 3 hours at 37C. Non-specific binding is estimated in the presence of 10 uM (Sar1, Ile8)-Angiotensin II. Membranes are filtered and washed, the filters are then counted to determine [125I] […]

Sequence of human Angiotensin Receptor AT2 Antagonism, AGTR2 (gene 186) (P50052 whole entry, looked up): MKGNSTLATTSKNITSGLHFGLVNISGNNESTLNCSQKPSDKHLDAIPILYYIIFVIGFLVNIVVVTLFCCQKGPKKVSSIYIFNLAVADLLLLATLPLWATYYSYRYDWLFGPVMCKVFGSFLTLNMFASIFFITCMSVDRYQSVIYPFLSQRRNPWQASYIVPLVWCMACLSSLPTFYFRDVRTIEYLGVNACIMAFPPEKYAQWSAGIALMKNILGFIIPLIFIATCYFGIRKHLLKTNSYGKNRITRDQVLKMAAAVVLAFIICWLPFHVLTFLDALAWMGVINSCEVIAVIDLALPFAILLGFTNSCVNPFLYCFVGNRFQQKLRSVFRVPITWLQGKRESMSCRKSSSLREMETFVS

**Q.** `O=C(/C=C/c1ccc(O)cc1)CC(=O)/C=C/c1ccc(O)cc1` was tested. Which AC50 did it give?
**A.** 1750 nM (active)
